The values that follow come from PubChem BioAssay (NCATS).

Results filed as inconclusive are left out. Calls of active or inactive are those of the source. Calls follow the shape of the dose curve; as a rule, active = well fitted cell-killing curve with a large enough effect; inconclusive = small, poorly fitted or top-dose-only effect, or effect the other way; inactive = no such curve, though single readings can be large or run the other way.

The nature of assay [1]: Quantitative High-Throughput drug screen in 47 multiple myeloma cell lines against the NCATS MIPE library collection: U266_ATCC cell viability assay (AID 1919864). Also: nearly all actives have a fitted effect of over 35% in size. The method, boiled down: (§1)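 Viability after 48 h drug exposure was measured as ATP-dependent luminescence. Cells, 500 per well, sat at 37 °C under 5% CO2; DMSO wells set 100%, media-only wells 0%.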
Assay [2] is described as follows: Quantitative High-Throughput drug screen in 47 multiple myeloma cell lines against the NCATS MIPE library collection: XG6_PLB cell viability assay (AID 1919865). Also: nearly all actives have a fitted effect of over 40% in size. The method, boiled down:
as §1

Assay [3] in a line: Quantitative High-Throughput drug screen in 47 multiple myeloma cell lines against the NCATS MIPE library collection: VP6_DJ cell viability assay (AID 1919867). Also: nearly all actives have a fitted effect of over 40% in size. The method, boiled down: as §1
Assay [4] is described as follows: Quantitative High-Throughput drug screen in 47 multiple myeloma cell lines against the NCATS MIPE library collection: UTMC2_PLB cell viability assay (AID 1919868). Also: nearly all actives have a fitted effect of over 55% in size. Conditions: CellTiter-Glo ATP luminescence, 48 h; viability (% of DMSO control): at 45.8 µM (top of the series). The method, boiled down:
as §1

Assay [5] in a line: Quantitative High-Throughput drug screen in 47 multiple myeloma cell lines against the NCATS MIPE library collection: PE2_PLB cell viability assay (AID 1919869). Also: nearly all actives have a fitted effect of over 35% in size. The procedure, abridged:
as §1

Assay [6] can be described thus: Quantitative High-Throughput drug screen in 47 multiple myeloma cell lines against the NCATS MIPE library collection: PCM6_Riken cell viability assay (AID 1919870). Also: nearly all actives have a fitted effect of over 30% in size. The method, boiled down:
as §1

Assay [7] is described as follows: Quantitative High-Throughput drug screen in 47 multiple myeloma cell lines against the NCATS MIPE library collection: KMS11_JCRBsus cell viability assay (AID 1919873). Also: nearly all actives have a fitted effect of over 50% in size. The procedure, abridged: as §1
Assay [8] can be described thus: Quantitative High-Throughput drug screen in 47 multiple myeloma cell lines against the NCATS MIPE library collection: XG1_PLB cell viability assay (AID 1919866). Also: nearly all actives have a fitted effect of over 35% in size. The procedure, abridged:
as §1

Assay [9] in a line: Quantitative High-Throughput drug screen in 47 multiple myeloma cell lines against the NCATS MIPE library collection: OPM2_DSMZ cell viability assay (AID 1919872). Also: nearly all actives have a fitted effect of over 30% in size. The method, boiled down:
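Myeloma cell lines, 500 cells per well, exposed to MIPE 4.0 library compounds for 48 h at 37C, 5% CO2. Viability from ATP by CellTiter-Glo luminescence; normalised to DMSO (100%) and media-only (0%) wells.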

A short description of assay [10]: Quantitative High-Throughput drug screen in 47 multiple myeloma cell lines against the NCATS MIPE library collection: RPMI8226_ATCC cell viability assay (AID 1919871). Also: nearly all actives have a fitted effect of over 30% in size. The procedure, abridged:
as §1
Potency is read from the fitted curve at half-maximal effect.

Turning to `c1ccc(CNc2nc(NCc3ccccc3)c3ccccc3n2)cc1`, the Potency in [1] was 14.8 µM (active); in assay [2] it was 8.33 µM (active); in assay [3] it was 8.33 µM (active); in assay [4], 10.5 µM (active); in [5], 11.8 µM (active); in assay [6], 8.33 µM (active). The Potency in [7] was 11.8 µM (active).

For the compound `COc1ccnc2[nH]cc(C(=O)C(=O)N3CCN(C(=O)c4ccccc4)C[C@@H]3C)c12`, the Potency entry in assay [1], in [2], in [8], in [4], in assay [5] and in assay [6] was “inactive” each time. In addition, the Potency result in assay [9] and in assay [7] was “inactive” in each case.

On to `C[C@H](NC(=O)Cc1cc(F)cc(F)c1)C(=O)N[C@H](C(=O)OC(C)(C)C)c1ccccc1`, for which the Potency entry in [1], in assay [2], in assay [8], in [5], in assay [6] and in [9] was “inactive” each time.

Regarding `C[N+]1(C)[C@@H]2C[C@@H](OC(=O)C(O)(c3cccs3)c3cccs3)C[C@H]1[C@@H]1O[C@@H]12`, the Potency entry in [1], in [2], in [8], in [4], in assay [5] and in assay [6] was “inactive” each time. Also, the Potency result in assay [10] and in assay [7] was “inactive” in each case.

`Cn1c(Nc2ccc(C(F)(F)F)cc2)nc2cc(Oc3ccnc(-c4ncc(C(F)(F)F)[nH]4)c3)ccc21`: the Potency in assay [1] was 6.62 µM (active); in [2], 5.9 µM (active); in assay [3] it was 13.2 µM (active); in [5], 16.6 µM (active); in assay [6], 1.87 µM (active); in assay [10], 16.6 µM (active).

In the case of `O=C1NC(O)CCN1[C@@H]1O[C@H](CO)[C@H](O)[C@H]1O` (some centres undefined), the Potency result in assay [1], in [2], in assay [5], in assay [9] and in [7] was “inactive” each time. The Potency in assay [8] was 11.8 µM (active).

As to `CC(=O)OCC(=O)[C@@]1(O)CC[C@H]2[C@@H]3CCC4=CC(=O)CC[C@]4(C)[C@@H]3C(=O)C[C@@]21C`, the Potency result in assay [1], in assay [2], in [8], in [5], in assay [6] and in assay [10] was “inactive” each time. Besides, the Potency entry in assay [9] was “inactive”.

As to `CN(C)CCN1C(=O)c2cccc3cc(N)cc(c23)C1=O`, the Potency was 18.7 µM (active) in [1]; 14.8 µM (active) in assay [2]; 14.8 µM (active) in assay [3]; 5.9 µM (active) in assay [4]; 20.9 µM (active) in [5]; 16.6 µM (active) in [6]. For the same compound, the Potency in assay [10] and in [7] was 16.6 µM (active) throughout.

For the compound `COc1cc(C[C@@H](CO)[C@H](CO)Cc2ccc(O)c(OC)c2)ccc1O`, the Potency in [1] is 0.469 µM (active); in assay [2], 0.209 µM (active); in assay [3], 0.372 µM (active); in assay [4], 1.32 µM (active); in assay [5], 2.35 µM (active); in assay [6] it was 0.132 µM (active). Moreover, the Potency result in assay [9] and in assay [7] was “inactive” throughout.

Consider `Oc1cc2c(cc1O)C1c3ccc(O)c(O)c3OCC1(O)C2` (centres undefined), for which the Potency entry in assay [1], in assay [2], in [8], in assay [10], in assay [9] and in assay [7] was “inactive” throughout. The Potency in [5] is 20.9 µM (active).

Take `FC(F)(F)c1ccc(Nc2nc3ccc(Oc4ccnc(-c5ncc(C(F)(F)F)[nH]5)c4)cc3[nH]2)cc1`: the Potency in assay [1] was 13.2 µM (active); in [2] it was 16.6 µM (active); in [8] it was 14.8 µM (active); in assay [5] it was 26.4 µM (active); in [6] it was 18.7 µM (active); in assay [10], 26.4 µM (active).

For `Cc1ccc(O)c(C(CCN(C(C)C)C(C)C)c2ccccc2)c1` (centres undefined), the Potency entry in [1], in assay [2], in assay [8], in [3], in assay [5] and in assay [6] was “inactive” throughout. In addition, the Potency result in [7] was “inactive”.

With `Cn1cc(C=CC(=O)c2cccc(F)c2)cc1C=CC(=O)NO`, the Potency in [1] is 14.8 µM (active); in assay [2], 2.35 µM (active); in [8], 5.9 µM (active); in assay [5] it was 20.9 µM (active); in [6] it was 18.7 µM (active); in assay [9], 23.5 µM (active). Moreover, the Potency in [7] was 14.8 µM (active). Moreover, the Potency result in [10] is “inactive”.

Turning to `COc1ccc(Nc2cc(-c3cnc(N)nc3)nc(N3CCOCC3)n2)cn1`, the Potency in assay [1] is 11.8 µM (active); in assay [2], 3.72 µM (active); in assay [8], 2.35 µM (active); in assay [3] it was 5.26 µM (active); in assay [5], 3.32 µM (active); in [9], 7.43 µM (active). For the same compound, in assay [7], the Potency was 0.469 µM (active).

Turning to `C#C[C@]1(O)CC[C@@H]2[C@@H]3CCC4=CC(=O)CC[C@@H]4[C@H]3CC[C@@]21CC`, the Potency entry in assay [1], in assay [2], in [8], in [4], in [5] and in assay [6] was “inactive” in each case. Besides, the Potency entry in assay [9] was “inactive”.

For `COc1cc(C)c(C=CC(C)=CC=CC(C)=CC(=O)O)c(C)c1C`, the Potency entry in assay [1], in assay [2], in assay [8], in assay [9] and in assay [7] was “inactive” throughout. Moreover, the Potency in [10] is 1.48 µM (active).

In the case of `C[C@]12CC[C@@H]3c4ccc(O)cc4CC[C@H]3[C@H]1CC[C@H]2O`, the Potency was 6.62 µM (active) in assay [1]; 5.9 µM (active) in assay [2]; 6.62 µM (active) in assay [8]; 8.33 µM (active) in assay [3]; 16.6 µM (active) in [5]; 18.7 µM (active) in assay [9]. For the same compound, the Potency in assay [7] was 14.8 µM (active).
